# Test results taken from ChEMBL document CHEMBL1201862, “PubChem BioAssay data set” (2004).
# Hit rate of the full screen: of about 400,000 compounds, about 2,100 (0.53%) were called active. Not shown: some 14% with an inconclusive outcome. No rule for the calls is given here. What follows is part of a selection rich in actives, with near analogues and random picks from the rest.
# Target: Ataxin-2 (Homo sapiens) (UniProt Q99700)
# Test: qHTS for Inhibitors of ATXN expression.
# Type: functional
# Sequence of Ataxin-2 (Homo sapiens) (Q99700 whole entry): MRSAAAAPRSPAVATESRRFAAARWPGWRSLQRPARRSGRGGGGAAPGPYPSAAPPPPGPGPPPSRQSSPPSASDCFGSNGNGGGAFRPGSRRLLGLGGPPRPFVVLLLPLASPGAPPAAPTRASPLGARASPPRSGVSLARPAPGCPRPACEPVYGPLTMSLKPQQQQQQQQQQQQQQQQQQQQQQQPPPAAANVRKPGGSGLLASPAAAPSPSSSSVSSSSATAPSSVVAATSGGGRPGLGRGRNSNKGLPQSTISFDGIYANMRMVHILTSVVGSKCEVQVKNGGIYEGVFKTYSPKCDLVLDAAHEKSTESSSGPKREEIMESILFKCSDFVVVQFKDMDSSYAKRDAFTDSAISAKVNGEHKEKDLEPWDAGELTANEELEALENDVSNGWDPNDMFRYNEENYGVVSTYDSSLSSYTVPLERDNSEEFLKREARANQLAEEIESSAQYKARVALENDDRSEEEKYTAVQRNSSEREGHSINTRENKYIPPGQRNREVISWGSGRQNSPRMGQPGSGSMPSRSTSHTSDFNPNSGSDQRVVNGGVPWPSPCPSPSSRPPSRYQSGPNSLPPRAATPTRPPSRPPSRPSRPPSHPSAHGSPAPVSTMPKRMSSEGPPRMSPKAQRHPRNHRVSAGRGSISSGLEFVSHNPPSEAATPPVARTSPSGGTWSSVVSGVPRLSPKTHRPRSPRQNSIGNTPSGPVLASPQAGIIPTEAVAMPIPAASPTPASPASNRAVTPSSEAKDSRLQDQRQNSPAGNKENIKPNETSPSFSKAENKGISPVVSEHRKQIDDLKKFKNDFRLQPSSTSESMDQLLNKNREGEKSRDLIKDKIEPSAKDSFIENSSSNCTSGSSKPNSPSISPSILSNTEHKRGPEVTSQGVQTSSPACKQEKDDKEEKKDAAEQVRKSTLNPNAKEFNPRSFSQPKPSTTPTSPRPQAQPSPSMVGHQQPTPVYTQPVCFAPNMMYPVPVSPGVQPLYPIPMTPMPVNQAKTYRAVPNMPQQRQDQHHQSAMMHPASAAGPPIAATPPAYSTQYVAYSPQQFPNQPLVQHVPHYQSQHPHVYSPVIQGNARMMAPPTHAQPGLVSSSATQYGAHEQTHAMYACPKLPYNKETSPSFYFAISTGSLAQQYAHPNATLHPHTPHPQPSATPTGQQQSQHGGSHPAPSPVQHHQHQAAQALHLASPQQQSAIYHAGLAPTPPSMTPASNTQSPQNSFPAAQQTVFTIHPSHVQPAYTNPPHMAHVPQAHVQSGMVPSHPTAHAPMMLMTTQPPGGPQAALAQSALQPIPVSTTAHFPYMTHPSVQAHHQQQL
row,Structure (SMILES),Potency
1,C#CCOCCOCCOCCNc1nc(N2CCN(C(=O)CCCCCCCCCCNC(=O)[C@H](CCCCN)n3cc(C)nn3)CC2)nc(N2CCN(C(=O)CCCCCCCCCCNC(=O)[C@H](CO)n3cc(CCCSC)nn3)CC2)n1,31.6 µM (active)
2,CCN(CC)S(=O)(=O)c1cccc(-c2nnc(SCC(N)=O)n2C)c1,inactive
3,Cn1c(C(=O)NC2CCCCC2)cc2c(=O)n3ccccc3nc21,inactive
4,CC(=O)c1ccccc1NC(=O)c1cc(S(=O)(=O)N2CCOCC2)ccc1N1CCCC1,inactive
5,COc1ccc(-c2coc3cc4oc(=O)c5ccccc5c4cc23)cc1F,8.91 µM (active)
6,COc1ccc(NC(S)=Nc2ccc3nsnc3c2)cc1,inactive
7,CC1=NNC(=O)/C1=C\c1cn(-c2ccccc2)nc1-c1ccc(Cl)cc1,10 µM (active)
8,Cc1cccc(C)c1NC(=O)NC1(C(=O)N2CCCCC2)CCCCC1,inactive
9,Cc1cc(/C=C(\C#N)C(=O)NCc2cccs2)c(C)[nH]1,inactive
10,OCCN(Cc1ccccc1)C(S)=Nc1ccc(F)cc1,inactive
11,COc1ccc(C(=O)c2sc3nc(-c4ccccc4)ccc3c2N)cc1,inactive
12,Cc1cc(=O)oc2cc(OC(=O)c3cncc(Br)c3)ccc12,inactive
13,COc1ccccc1[C@H]1C(c2cccc(Cl)c2)=NN(c2ccccc2)[C@@H]1CO,inactive
14,N#C/C(=C\c1cc(Cl)cc(Cl)c1O)C(=O)NC1CCCCC1,inactive
15,O=C(c1ccccc1)N1N=C(c2ccccc2)CC1(O)C(F)(F)F (stereo not drawn),inactive
16,CC(NCC(O)COC1CCC(C(C)(C)C)CC1)c1ccccc1 (stereo not drawn),35.5 µM (active)
17,Cc1sc2nc3ccc(NCc4ccco4)nn3c(=O)c2c1C,inactive
18,CSc1nn(Cc2ccc(Cl)cc2)c(N(C(C)=O)C(C)=O)c1S(=O)(=O)c1ccccc1,25.1 µM (active)
19,CC(=O)N1CCc2c(sc3nc(SCC(C)C)n(-c4ccc(C)c(Cl)c4)c(=O)c23)C1,25.1 µM (active)
20,C=CCNC(=O)c1c(N)n(-c2cccc(S(N)(=O)=O)c2)c2nc3ccccc3nc12,inactive
21,COc1cc(/C=C(\C#N)c2nc3ccccc3[nH]2)cc(Br)c1OCc1ccccc1,inactive
22,Cc1c(O)ccc2c(CN3CCN(CCO)CC3)cc(=O)oc12,inactive
23,Cn1cc(C(=O)CCl)c2ccccc21,35.5 µM (active)
24,O=C(COc1ccc(Br)cc1)NCCN1CCCC1,inactive
25,Cc1oc2c(c1C(=O)c1ccccc1)C(=O)C(=O)c1ccccc1-2,3.98 µM (active)

row,Structure (SMILES),Potency
1,O=C(CCl)Nc1cccc(-c2cnc3ccccc3n2)c1,3.98 µM (active)
2,OC(c1ccccc1)(c1nc(-c2cc(F)cc(F)c2)cs1)C(F)(F)F (stereo not drawn),35.5 µM (active)
3,CC(C)CC1C(=O)N(Cc2cn(Cc3ccco3)nn2)CCS(=O)(=O)N1Cc1ccc(-c2cccc(CO)c2)cc1 (stereo not drawn),35.5 µM (active)
4,COc1ccc(C(=O)Cn2c(C(C)=O)nc3ccccc32)cc1,33.6 µM (active)
5,COc1ccc(C2C=C(c3ccccc3)Nc3nc(NC(=O)c4ccc(C)cc4)nn32)cc1 (stereo not drawn),inactive
6,CCn1c(CNC(=O)c2ccc3c(c2)OCO3)nnc1SCC(=O)Nc1ccccc1F,inactive
7,Cc1cccc(NC(=O)c2[nH]cnc2C(=O)N[C@@H](Cc2ccccc2)C(=O)OC(C)(C)C)c1,39.8 µM (active)
8,CCOC(=O)c1c(-c2ccccc2)nnn1-c1nc(OCC)nc(N2CCCCC2)n1,39.8 µM (active)
9,CC1CCCCC12NC(=O)N(CC(=O)OCc1cccc(F)c1)C2=O (stereo not drawn),inactive
10,O=C(O)CCCCCNS(=O)(=O)c1ccc2c3c(cccc13)C(=O)N2,inactive
11,CCc1cnc(Nc2nc(C(N)Cc3ccc(Cl)cc3)cs2)nc1 (stereo not drawn),35.5 µM (active)
12,COc1ccc(N(C(=O)c2cnccn2)C(C(=O)NCc2ccccc2)c2ccc(O)cc2)cc1 (stereo not drawn),inactive
13,Cc1ccn2cc(-c3cc4ccccc4oc3=O)nc2c1,inactive
14,CC(=O)Nc1cccc(-c2ccnc3c2CC(C(=O)Nc2ccc(F)c(Cl)c2)O3)c1 (stereo not drawn),22.4 µM (active)
15,COc1cc(C)c2sc3ccccc3c(=O)c2c1NCCN(C)C,44.7 µM (active)
16,CCCOc1ccc(-c2nn(-c3ccccc3)cc2/C=C2\SC(N)=NC2=O)cc1,inactive
17,CC(C)(CNC(=O)c1ccc(S(=O)(=O)Nc2cccc(C(F)(F)F)c2)cc1)N1CCOCC1,inactive
18,O=S(=O)(c1ccccc1)N1CCN=C1SCc1cccnc1,inactive
19,CN(C)Cc1ccccc1CNC(=O)c1cccc(S(=O)(=O)Nc2ccc3c(c2)OCO3)c1,inactive
20,Cc1ccc(-c2nc3ccc(C)cn3c2Cc2cccc(F)c2)cc1,35.5 µM (active)
21,COc1ccc(Cl)cc1NC(=O)COC(=O)c1ccc(C)o1,inactive
22,CC(C)(C)c1cc(NC(=O)COC(=O)c2ccccc2)n(-c2ccccc2)n1,inactive
23,O=C(O)CC1SC(N/N=C/C2CC=CCC2)=NC1=O (stereo not drawn),inactive
24,CC[C@H]1C(c2ccc(F)cc2)=NN(c2ccccc2)[C@@H]1CO,inactive
25,Clc1ccc(-n2c(-c3cccc(Br)c3)nc3nc4ccccc4nc32)cc1,inactive

row,Structure (SMILES),Potency
1,COc1ccccc1/C=C/C=C1\Oc2c(ccc(O)c2CN(C)C)C1=O,inactive
2,O=c1c2ccccc2n(CC(O)CN2CCCCC2)c2ccccc12 (stereo not drawn),inactive
3,CCOc1ccccc1CNC(=O)C1CCN(c2nnc(C)c3c(C)n(-c4ccc(C)cc4)nc23)CC1,35.5 µM (active)
4,Cc1ccc(-c2nc(C[S+]([O-])CC(=O)NC3CC3)c(C)o2)cc1 (stereo not drawn),inactive
5,COc1ccccc1-c1cc(C(=O)Nc2cc(C)n(Cc3ccc(Cl)cc3)n2)no1,28.2 µM (active)
6,C=CCN(c1ccccc1)S(=O)(=O)c1cccc(C(=O)Oc2ccc3c(C)cc(=O)oc3c2)c1,inactive
7,CCN(c1ccc(OCC(=O)OCC(=O)Nc2ccc(F)c(F)c2F)cc1)S(=O)(=O)c1ccccc1,inactive
8,COc1cccc(-c2ccc3c(N)c(C(=O)c4ccc(F)cc4)sc3n2)c1,inactive
9,COc1ccccc1CC(NC(C)=O)C(=O)NC1CCN(C(=O)NCc2ccccc2)CC1 (stereo not drawn),inactive
10,COc1cccc(/C=C/c2nc(C#N)c(N3CCCCCC3)o2)c1,inactive
11,CC[C@]12c3[nH]c4ccc(Cl)cc4c3CCN1C(=O)[C@@H](CC(=O)NCCC1=CCCCC1)C[C@@H]2C(=O)N1CCN(C(=O)c2ccco2)CC1,25.1 µM (active)
12,Cc1cccc(COC[C@H](CC(C)C)N2CCN(C(=O)c3ccc(C(F)(F)F)cc3)CCC2=O)c1,35.5 µM (active)
13,CCOc1ccc(-c2cnc3ccccc3n2)cc1,inactive
14,CCCc1ccc(C2C3=C(CC(C)(C)CC3=O)N=C3C2=C(O)c2ccccc23)cc1 (stereo not drawn),20 µM (active)
15,COc1ccc2c(Sc3ccccc3)c(C(=O)N3CCC(C)CC3)[nH]c2c1,39.8 µM (active)
16,CCCn1c(=N)c(C(=O)NCc2cccnc2)cc2c(=O)n3cc(C)ccc3nc21,inactive
17,CCn1c(=O)cc(SCC(=O)N2CCN(c3cc(C)ccc3C)CC2)c2ccccc21,35.5 µM (active)
18,COCCNC(=O)/C(C#N)=C/c1c(N2CCN(C)CC2)nc2c(C)cccn2c1=O,inactive
19,Nc1cccc2c1C(=O)N(C(=O)c1ccco1)C2=O,inactive
20,COC(=O)[C@]12CCCCC=C1N(CCC1=CCCCC1)C(=O)[C@H](CC(=O)N1CCN(C(=O)c3ccco3)CC1)C2,22.4 µM (active)
21,CN1C(=O)c2cccc3c(N(C)C)ccc(c23)C1=O,inactive
22,O=C(Nc1ccc(F)cc1F)c1cc(Cl)sc1Cl,inactive
23,CCOc1ccc(NC(=O)c2cn(CC(C)C)c(=O)c3c2c2ccccc2n3C)cc1,17.8 µM (active)
24,COc1cccc2sc3cc(NCC[C@@H]4CCCN4C)ccc3c(=O)c12,inactive
25,CC(=O)c1ccc(NC(=O)CCCN2C(=O)/C(=C/C(C)=C/c3ccccc3)SC2=S)cc1,25.1 µM (active)

row,Structure (SMILES),Potency
1,CC(NC1=NS(=O)(=O)c2ccccc21)C(=O)Nc1ccc(F)cc1Cl (stereo not drawn),inactive
2,CCN(CC)c1ccc2cc(C(=O)c3cccs3)c(=O)oc2c1,inactive
3,O=C(OCc1ccc(O)cc1)c1c(-c2ccsc2)oc2ccc(N3CCOCC3)cc12,inactive
4,CN(c1ccccc1)S(=O)(=O)c1ccc(Cl)c(C(=O)Nc2nn[nH]n2)c1,inactive
5,Cc1cc(-c2onc3ccc(Cl)cc23)ccc1O,inactive
6,COc1ccc(C2CC(c3ccccc3)=NN2C(=O)c2ccc(Cl)c([N+](=O)[O-])c2)cc1 (stereo not drawn),31.6 µM (active)
7,O=C(CSc1cc(Cl)ccc1Cl)NC1CCCc2ccccc21 (stereo not drawn),inactive
8,Cc1ccc(C(=O)N2CCN(Cc3ccc4c(c3)OCO4)CC2)cc1S(=O)(=O)N1CCOCC1,inactive
9,CC(C)CNC(=O)COC(=O)c1c2c(nc3ccccc13)/C(=C/c1cccs1)CC2,inactive
10,COc1cc(/C=C2/NC(=O)N(Cc3ccccc3F)C2=O)ccc1O,inactive
11,Nc1cccc2c1C(=O)N(CCOc1ccccc1F)C2=O,inactive
12,COc1ccc(-c2cc(C(F)(F)F)n3ncc(C(=O)N4CCCCC4c4cccnc4)c3n2)cc1 (stereo not drawn),inactive
13,C=C1C(=O)OC2C1CCC(C)=CCCC1(C)OC21 (stereo not drawn),22.4 µM (active)
14,CCc1cnc(Nc2nc(C(N)Cc3ccc(F)cc3)cs2)nc1 (stereo not drawn),25.1 µM (active)
15,S=C(Nc1ccc2nc(-c3ccccn3)c(-c3ccccn3)nc2c1)N1CCOCC1,inactive
16,c1cc2c3c(cccc3c1)NC1(CCC3(CC1)Nc1cccc4cccc(c14)N3)N2,35.5 µM (active)
17,Cc1cc(C)n(-c2ccc(C(=O)NCC(=O)Nc3cc(Cl)ccc3Cl)cc2)n1,inactive
18,CCN(CC)c1ccc(C=C(c2nnnn2-c2ccccc2)c2nnnn2-c2ccccc2)cc1,inactive
19,Cc1ccc(OCCCN2CCC(C(O)(c3ccccc3)c3ccccc3)CC2)cc1,35.5 µM (active)
20,COc1ccc(CCC(C)NCc2ccc(F)cc2)cc1 (stereo not drawn),inactive
21,CCN(C(=O)COC(=O)c1cccc(S(=O)(=O)N(C)C)c1)c1c(N)n(Cc2ccccc2)c(=O)[nH]c1=O,inactive
22,CC(Oc1cccc(Cl)c1)C(=O)Nc1nc(-c2ccccn2)cs1 (stereo not drawn),39.8 µM (active)
23,CCCCC1CCC(C(=O)OC(C)C(=O)Nc2ccc(NC(C)=O)cc2)CC1 (stereo not drawn),inactive
